The record followed here is PubChem BioAssay AID2551 (National Center for Advancing Translational Sciences (NCATS), 2010).

Hit rate of the full screen: of about 310,000 compounds, about 17,000 (5.5%) were called active. Inconclusive results (about 11%) are left out. Calls follow the shape of the dose curve; as a rule, active = well fitted inhibition curve with a large enough effect; inconclusive = small, poorly fitted or top-dose-only effect, or effect the other way; inactive = no such curve, though single readings can be large or run the other way. Many of the other results were omitted from the sample, so actives are more common in it than they were.
% is scaled to controls: 0 for no effect and ±100 for the full control effect; potency is read from the fitted curve at half-maximal effect.

Nuclear receptor ROR-gamma (Mus musculus), sequence (P51450 whole entry, looked up, the tested form may be a part): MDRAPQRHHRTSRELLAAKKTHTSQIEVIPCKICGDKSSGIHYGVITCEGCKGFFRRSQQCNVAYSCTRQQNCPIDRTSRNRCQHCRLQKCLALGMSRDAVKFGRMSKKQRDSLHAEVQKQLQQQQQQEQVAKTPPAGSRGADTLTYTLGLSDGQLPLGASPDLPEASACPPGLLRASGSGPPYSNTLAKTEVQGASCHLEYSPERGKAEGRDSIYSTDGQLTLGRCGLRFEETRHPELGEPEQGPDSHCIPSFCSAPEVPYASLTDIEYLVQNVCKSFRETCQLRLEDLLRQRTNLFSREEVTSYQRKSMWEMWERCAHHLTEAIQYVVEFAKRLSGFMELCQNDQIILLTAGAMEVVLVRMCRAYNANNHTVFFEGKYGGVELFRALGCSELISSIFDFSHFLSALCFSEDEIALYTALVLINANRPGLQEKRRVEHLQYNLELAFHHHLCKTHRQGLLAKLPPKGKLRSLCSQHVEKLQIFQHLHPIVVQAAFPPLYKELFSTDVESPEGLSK

The test has as its target Nuclear receptor ROR-gamma (Mus musculus) (UniProt P51450). The test is described as follows: qHTS for inhibitors of ROR gamma transcriptional activity. Also: nearly all actives have a fitted effect of over 60% in size. The settings on record: Drosophila S2 Gal4-RORgamma UAS-luciferase reporter, 20 h; series mostly up to 53.6 µM; activity change, negative = inhibition: at the top concentration. The source says: NIH Molecular Libraries Probe Production Network [MLPCN] NIH Chemical Genomics Center [NCGC] MLPCN Grant: R03 DA026211-01 Assay Provider: Dan Littman, New York University Assay Overview: The retinoic acid-related orphan receptor (ROR) gamma is a transcription factor that has a central role in the differentiation of Th17 cells, a subset of T helper cells that secrete the inflammatory cytokines IL-17, IL-17F, and IL-22. Th17 cells have been implicated in graft versus host disease, autoimmune disease and asthma. ROR gamma is induced in naive T helper cells in the presence of TGF-beta combined with IL-6, IL-21, or IL-23, and thereafter directs the expression of the Th17 lineage cytokines. To study the mechanism of action of ROR gamma, an insect cell-based assay was screened. This Drosophila Schneider cell line was stably transfected with two vectors: a gene expressing a fusion of the Gal4 DNA binding domain and ROR gamma transactivation domain under the control of the metallothionine promoter and a Photinus luciferase reporter regulated by the Gal4 binding site enhancer, UAS. […] Small molecule inhibitors of ROR gamma activity are detected by a decrease in luciferase reporter activity.
Assay Protocol Summary: For screening, 600 cells in 4 uL/well were dispensed into white solid 1536-well plates (Grenier) using a solenoid-based dispenser. Following transfer of 23 nL compound or DMSO vehicle by a pin tool, the plates were incubated 1 hr at ambient temperature, and 1 uL/well copper sulfate (700 uM final concentration) was added. The plates were centrifuged 15 s at 1000 RPM and incubated 20 hr at ambient temperature. After addition of 1.5 uL Photinus luciferase detection reagent, the plates were incubated 10 min at ambient temperature and then read by an ViewLux (Perkin Elmer) to detect luminescence. Keywords: NIH Roadmap, MLPCN, MLI, MLSMR, qHTS, NCGC, qHTS, nuclear hormone receptor, retinoic acid-related orphan receptor, ROR gamma
(qHTS replaces the single test concentration by a dilution series.)
Turning to `c1ccc2sc(N3CCNCC3)nc2c1`, the “activity change, negative = inhibition” value is -0.416% (inactive).
On to `CC(C)(Cc1c[nH]c2ccc(Cl)cc12)NCCOc1ccccc1OCC1CC1`, for which the Potency is 12.6 µM (active).
Consider `CCNC[C@H](O)c1cccc(O)c1`, for which the activity change, negative = inhibition was -12.3% [at 2.98 µM] (inactive).
Take `O=c1[nH]c(=O)n(Cc2ccccc2)c(O)c1/C=N/Nc1c(F)c(F)c(F)c(F)c1F`: the “activity change, negative = inhibition” value is -1.88% (inactive).
Take `CC(Cl)Cl`: the “activity change, negative = inhibition” value is 4.6% (inactive).
Regarding `CCCCCCCCc1[se]c2ccccc2c1Br`, the “activity change, negative = inhibition” value was -0.37% (inactive).
For the molecule `c1ccc(CN2CC[C@@]3(CCCNC3)C2)cc1`, the “activity change, negative = inhibition” value was -4.86% (inactive).
With `C=CCSSCC=C`, the “activity change, negative = inhibition” value was -7.73% (inactive).
Consider `c1ccc2c(c1)[I+]c1ccccc1-2`, for which the “activity change, negative = inhibition” value is -83.8% (inactive).
As to `C[C@H]1C/C=C/[C@@H]2[C@@H]3O[C@]3(C)[C@@H](C)[C@H]3[C@H](Cc4ccccc4)NC(=O)[C@]32OC(=O)O/C=C/[C@](C)(O)C1=O`, the “activity change, negative = inhibition” value was -36% (inactive).
With `CCCCC(=O)N/N=C/c1c(O)n(-c2ccccc2)c(=O)[nH]c1=O`, the “activity change, negative = inhibition” value is -21.3% (inactive).
For the molecule `COC(=O)N1C(c2ccccc2)C1c1ccccc1` (stereo not given), the “activity change, negative = inhibition” value was 19% (inactive).
Turning to `CCN1C[C@@]2(COC)CC[C@H](OC)[C@]34[C@@H]1[C@]1(OCO[C@@]15C[C@@H](OC)C1C[C@H]3[C@H]5[C@@H]1OC)[C@H](O)[C@@H]24`, the “activity change, negative = inhibition” value was 1.1% [at 16.9 µM] (inactive).
Turning to `c1ccc2sc(C3CCCNC3)nc2c1` (stereo not given), the “activity change, negative = inhibition” value is 1.38% (inactive).
For `N[C@H](C(=O)O)c1cc(=O)[nH]o1`, the “activity change, negative = inhibition” value is -0.853% (inactive).
As for `Clc1ccccc1`, the “activity change, negative = inhibition” value is 2.46% (inactive).
For `BrC1C(Br)C(Br)C(Br)C(Br)C1Br` (stereo not given), the Potency is 5.01 µM (active).
`C[C@@]12CCC3C(CC[C@@H]4CC(O)CC[C@@]34C)C1CCC2O` (stereo not given in full): the “activity change, negative = inhibition” value is -4.73% (inactive).
In the case of `COc1cc2c(cc1OC)[C@@H]1C(=O)c3ccc(O)c(CC=C(C)C)c3OC1CO2` (stereo not given in full), the “activity change, negative = inhibition” value was 11.8% (inactive).
Still for that read-out and setting: the value for `CC(C)(C)c1ccc(CN2C(=O)CN=C(c3ccccc3)c3ccccc32)cc1` was 24.6% (inactive).
For `O=P1(Oc2ccccc2)CC(O)C(O)C(COCc2ccccc2)O1` (stereo not given), the “activity change, negative = inhibition” value was -1.94% (inactive).
On to `COc1ccc(CN2CCN(c3ccccc3F)CC2)c(OC)c1`, for which the “activity change, negative = inhibition” value was 9% (inactive).
For `CNCC[C@H](Oc1ccc(C(F)(F)F)cc1)c1ccccc1`, the activity change, negative = inhibition was 23.7% [at 16.9 µM] (inactive).
As for `O=c1[nH]c(=O)n(-c2ccccc2)c(O)c1C=NC12CN3CN(CN(C3)C1)C2`, the “activity change, negative = inhibition” value was -4.47% (inactive).
In the case of `O=C(NC(=S)N1C[C@H]2C[C@H](C1)c1cccc(=O)n1C2)c1ccc(F)cc1`, the Potency was 11.2 µM (active).
As to `CCCCn1c(=O)c(C(=O)Nc2ccccc2Cl)c(O)c2ccccc21`, the activity change, negative = inhibition is 1.37% [at 1.91 µM] (inactive).
Same read-out and setting: the value for `O=C(N/N=C/c1ccc([N+](=O)[O-])o1)c1cc([N+](=O)[O-])cc([N+](=O)[O-])c1O` was -2.56% (inactive); that for `CCC(=NCCc1ccccc1)c1c(O)n(C2CCCCC2)c(=O)[nH]c1=O` was -28.4% (inactive).
In the case of `O=C(N/N=C/c1c(O)n(C2CC2)c(=S)[nH]c1=O)c1ccccc1`, the Potency is 14.1 µM (active).
Take `C=CC#N`: the “activity change, negative = inhibition” value is 3.71% (inactive).
Regarding `COC1=C[C@]23CCCN2CCc2cc4c(cc2[C@@H]3[C@@H]1O)OCO4`, the “activity change, negative = inhibition” value was 6.52% (inactive).
Still for that read-out and setting: the value for `CN1C2CC3CC1C(O3)C2O` (stereo not given) was 6.14% (inactive).
On to `CC[N+]1(CCOC(=O)C(O)(c2ccccc2)c2ccccc2)CCCCC1`, for which the “activity change, negative = inhibition” value was 39.3% (inactive).
With `Fc1ccc(C(OCCN2CCN(C/C=C\c3ccccc3)CC2)c2ccc(F)cc2)cc1`, the Potency was 14.1 µM (active).
Regarding `CNC(C)[C@@H](O)c1ccccc1` (stereo not given in full), the “activity change, negative = inhibition” value is -6.04% (inactive).
`c1csc(CN2CCCC3(CCNCC3)C2)n1`: the “activity change, negative = inhibition” value is -23.1% (inactive).
As for `O=c1oc2ccccc2c(O)c1C(c1ccccc1O)c1c(O)c2ccccc2oc1=O`, the “activity change, negative = inhibition” value is -16.8% (inactive).
Same read-out and setting: the value for `CCC(=NCc1ccco1)c1c(O)n(Cc2ccccc2)c(=O)[nH]c1=O` was 33.4% (inactive).
As for `CCOc1cccc(=NC2CCCCC2)c2c(C)[nH]c(C)c12`, the “activity change, negative = inhibition” value is -1.6% (inactive).
Consider `Cc1cc(C)cc(NC(=S)NC2CC3CCCC(C2)N3Cc2cccs2)c1` (stereo not given), for which the Potency is 8.91 µM (active).
`COC1CC(OC2CC[C@@]3(C=O)C4CC[C@]5(C)C(C6=CC(=O)OC6)CC[C@@]5(O)C4CC[C@]3(O)C2)OC(C)C1O` (stereo not given in full): the Potency result was “inactive”.
With `C[C@@]12CC[C@H]3[C@@H](CC[C@]4(O)C[C@H](O)CC[C@@]34C=O)[C@]1(O)CC[C@@H]2C1=CC(=O)OC1`, the “activity change, negative = inhibition” value is 15.8% [at 16.9 µM] (inactive).
In the case of `CCC1(c2ccccc2)C(=O)NC(=O)N(C)C1=O` (stereo not given), the “activity change, negative = inhibition” value was 20.7% (inactive).
As to `Cc1ncc(CC(=O)n2cc(C(=O)c3cc(Cl)ccc3O)cn2)s1`, the Potency is 7.94 µM (active).
As for `c1csc(CN2CC3(CCNCC3)C2)n1`, the “activity change, negative = inhibition” value is -0.669% (inactive).
Still for that read-out and setting: the value for `NC[C@H](O)c1ccc(O)cc1` was 3.67% [at 16.9 µM] (inactive); that for `C/C(=C\C=C/[C@@H](C)C(=O)O)[C@H]1CN[C@H](C(=O)O)[C@@H]1CC(=O)O` was -22.1% (inactive).
Regarding `CC(=O)Oc1ccccc1C(=O)Nc1ncc([N+](=O)[O-])s1`, the “activity change, negative = inhibition” value was -79.1% (inactive).
Consider `CCCCCn1c(=O)c(C(=O)NCc2ccccc2)c(O)c2ccccc21`, for which the Potency was 12.6 µM (active).
`CC[C@H]1CN2CCc3cc(OC)c(OC)cc3[C@@H]2C[C@@H]1C[C@H]1NCCc2cc(OC)c(OC)cc21`: the Potency is 1.26 µM (active).
